CASP6 VEID inh – blocks human caspase-6 cleavage activity. actives 0.53% (n = 350,000). AID 686996. purified caspase-6, Z-VEID-R110 cleavage fluorescence. inhibition, % at 12.5 µM. P55212;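 active = mean inhibition across replicates at least about 35%, with every replicate also reaching that limit, limit read from the data; inconclusive = only one of the two criteria met; inactive = neither criterion met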;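 also: 0% = median of neutral control wells and 100% = no fluorescence left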
ALR inh – inhibitors of human sulfhydryl oxidase ALR | P55789 | actives 3.8% (n = 290,000) | purified ALR, DTT oxidation, H2O2 HRP-luminol luminescence | inhibition, % (no concentration beside the values);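 active = mean replicate inhibition above about 79%, with every replicate also reaching it, limit read from the data; inconclusive = only one of the two criteria met; inactive = mean below limit and not every replicate reaching it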
CDK5 inh – inhibitors of human CDK5/p35 kinase | AID 488839 | Q00535+Q15078 | inhibition, % at 10 µM | Recombinant CDK5/p35, ADP-Glo luminescence, 60 min | actives 0.01% (n = 330,000);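 active = highest replicate inhibition of at least 50% and at least 75% of replicates reaching 50%; inconclusive = only one of the two criteria met; inactive = both criteria failed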;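 also: plate controls were DMSO neutral control for no effect and GW8510 at 10 µM for full effect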
Target sequence (Q00535 whole entry, looked up): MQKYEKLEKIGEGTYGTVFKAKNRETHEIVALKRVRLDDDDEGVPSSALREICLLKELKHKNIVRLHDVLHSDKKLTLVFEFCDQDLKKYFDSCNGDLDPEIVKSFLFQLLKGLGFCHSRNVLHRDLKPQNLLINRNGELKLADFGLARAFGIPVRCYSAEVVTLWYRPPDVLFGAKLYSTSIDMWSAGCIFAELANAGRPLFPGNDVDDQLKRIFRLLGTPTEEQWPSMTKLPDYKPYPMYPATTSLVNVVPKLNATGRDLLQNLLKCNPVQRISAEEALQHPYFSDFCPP
Target sequence (Q15078 whole entry, looked up): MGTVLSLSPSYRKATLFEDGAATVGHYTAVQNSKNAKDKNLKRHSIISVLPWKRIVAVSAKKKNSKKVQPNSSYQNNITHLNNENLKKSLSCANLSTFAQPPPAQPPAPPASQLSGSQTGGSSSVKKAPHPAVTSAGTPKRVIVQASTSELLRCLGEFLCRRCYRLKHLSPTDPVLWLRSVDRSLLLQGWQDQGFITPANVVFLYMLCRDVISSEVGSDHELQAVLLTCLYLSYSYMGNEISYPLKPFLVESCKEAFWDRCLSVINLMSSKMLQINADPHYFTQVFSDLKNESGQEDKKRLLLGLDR
Mot1-301 SUMO – blocks SUMOylation pathway, rescuing yeast Mot1-301 growth; S. cerevisiae Mot1-301 growth rescue, ATP luminescence, 38.5C; percent above DMSO median, 100 means doubled; growth rescue, % at 18.8 µM; actives 1% (n = 320,000);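 active = every valid replicate shows activation above 250% relative to neutral control wells; inactive = the rest, any valid replicate at or below 250%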;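 also: OY570 slx delta 5 strain wells were the positive control but not used for scaling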
N-glyco inh – N-linked glycosylation inhibition; D54 ERlucT glycosylation luciferase reporter, 24 h; percent of 100 nM tunicamycin response; reporter increase, % at 12.5 µM; actives 0.23% (n = 360,000);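 active = mean luciferase reporter signal, scaled so untreated is 0 and the glycosylation-blocking control 100, at or above a set limit in every replicate; inconclusive = mean reaches the limit but not every replicate does; inactive = mean below the limit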;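 also: luciferase carries N-glycosylation sites so blocking glycosylation raises the light; 0% = median of neutral control wells and 100% = median of 100 nM tunicamycin wells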
NSD2 inh – blocks human histone methyltransferase NSD2; NSD2 peptide methylation, AlphaScreen, 120 min; inhibition, % at 12.5 µM; actives 0.54% (n = 310,000); AID 743445; in the data active = inhibition above about 50%
Starred values were filed as active, the others as inactive; ? = inconclusive; . = no result given. Sampled rows, rich in hits. Any-hit rate of the full collection: about 3.9%.

SMILES	CASP6 VEID inh	ALR inh	CDK5 inh	Mot1-301 SUMO	N-glyco inh	NSD2 inh
COc1ccc(OCCC(=O)OCC(=O)NCc2ccco2)cc1	.	-2.8	1.0	.	-1.0	-0.1
Cc1cc(O)c(C(=O)Cc2csc(C)n2)c(O)c1	1.3	4.5	-4.7	95.8	-1.2	-3.5
CCc1nn(CC(=O)Nc2ccc(Br)c(C)c2)c(=N)s1	2.8	98.6*	-2.8	1.6	-3.1	-1.9
O=C(O)c1ccccc1C(=O)Nc1ccc(S(=O)(=O)Nc2ccc(F)cc2)cc1	-1.8	.	1.4	10.5	0.5	0.0
O=C(NCC[C@@H]1CC[C@@H](NS(=O)(=O)c2ccccc2)[C@H](CO)O1)c1cc(Cl)cc(Cl)c1	0.4	.	.	.	.	.
CCN1c2ccccc2NC2C1C(C(C)=O)C(=O)N2c1ccc(Cl)cc1 (stereo unspecified)	-1.1	-32.4	3.3	-12.8	-2.3	-1.5
C[C@@H]1CN([C@H](C)CO)C(=O)c2cc(NC(=O)c3ccncc3)ccc2O[C@H]1CN(C)Cc1ccc2c(c1)OCO2	-0.6	.	.	.	.	.
O=C(NCc1ccncc1)C(=O)NCC(c1ccco1)N1CCN(c2ccc(F)cc2)CC1 (stereo unspecified)	.	94.2*	0.5	-8.1	-0.3	0.1
CN1C(=O)CSc2ccc(NC(=O)Nc3ccccn3)cc21	4.7	1.6	-0.2	-9.7	31.2*	2.4
CN(C)CCCNC(=O)[C@@H]1[C@@H](CO)[C@@H]2Cn3c(ccc(C4=CCCC4)c3=O)[C@H]1N2Cc1cocn1	0.5	.	.	.	.	.
O=[N+]([O-])c1ccc(CNc2ccc(Cl)cc2)s1	0.3	81.2*	-1.2	-9.3	7.8	1.6
O=C(O)/C(CC(=O)c1ccc(Cl)cc1)=N/Nc1ccc([N+](=O)[O-])cc1[N+](=O)[O-]	7.2	97.5*	-0.2	156.3	1.7	38.9
CCOC(=O)/C(=C/C=C1\Sc2cc(OCC)c(OCC)cc2N1CC)C(C)=O	-3.2	91.6*	0.9	14.5	-0.8	1.6
CCN(CC)c1ccc(C=Nn2c(-c3cc(C)[nH]n3)n[nH]c2=S)cc1	.	.	.	.	.	9.7
C[C@H](CO)N1C[C@H](C)[C@@H](CN(C)Cc2ccncc2)OCCCC[C@H](C)Oc2ccc(NC(=O)Nc3ccccc3)cc2C1=O	0.9	.	.	.	.	.
CCCN(C)C[C@H]1OCCCC[C@H](C)Oc2ccc(NS(=O)(=O)c3c(C)noc3C)cc2C(=O)N([C@@H](C)CO)C[C@@H]1C	-0.6	.	.	.	.	.
O=C(O)c1ccc(CSc2nc3ccc(NC(=O)c4ccccc4C(=O)O)cc3s2)cc1	26.9	99.2*	0.3	-4.5	-0.3	3.4
CC(C)NC(=O)Nc1ccc2c(c1)C(=O)N([C@@H](C)CO)C[C@@H](C)[C@H](CN(C)C(=O)Nc1ccc(C(F)(F)F)cc1)OCCCC[C@@H](C)O2	1.2	.	.	.	.	.
CCN(CC)S(=O)(=O)c1cccc(C(=O)N/N=C/c2ccc(OC)c(O)c2)c1	-1.2	96.6*	2.7	-2.1	3.4	1.6
O=C(Nc1ccccc1)N[C@H]1CC[C@@H](CCNS(=O)(=O)c2ccccc2F)O[C@H]1CO	-0.7	.	.	.	.	.
CCOC(=O)c1c(NC(=O)C2C3C=CC(C3)C2C(=O)O)sc2c1CCC(C)C2 (stereo unspecified)	28.0	95.3*	0.1	-17.2	0.5	3.5
Cc1[nH]c(=O)[nH]c1C(=O)CCCCC(=O)OCC(=O)Nc1ccccn1	.	7.8	-0.1	3.6	1.8	142.2*
CCOC(=O)c1cc2[nH]c3ccccc3c2[n+](-c2ccc([N+](=O)[O-])cc2)c1C	.	-26.6	-1.7	-5.4	14.9	-4.7
O=C(c1cccs1)N1CCN=C1SCc1cccc(F)c1	-1.2	-10.2	0.2	119.8	-0.8	-1.3
CCC(=O)Nc1ccc2c(c1)OC[C@@H](C)N(Cc1ccccc1OC)C[C@@H](C)[C@@H](OC)CN(C)C2=O	1.6	.	.	.	.	.
SMILES	CASP6 VEID inh	ALR inh	CDK5 inh	Mot1-301 SUMO	N-glyco inh	NSD2 inh
Cc1cccc(-n2c(CCn3nc(C)c([N+](=O)[O-])c3C)n[nH]c2=S)c1	0.1	91.9*	-0.1	-4.9	1.2	2.8
CC(C)C(C)NC(=O)CSc1nc2scc(-c3ccco3)c2c(=O)n1-c1ccccc1 (stereo unspecified)	.	96.1*	-0.1	4.5	-3.2	1.9
C[C@@H]1CN([C@@H](C)CO)C(=O)c2cccc(NC(=O)C3CCOCC3)c2O[C@@H]1CN(C)Cc1ccc(Cl)c(Cl)c1	-0.6	.	.	.	.	.
O=C(CSc1ccccc1F)NCCN1C(=O)CSC1=O	3.0	1.1	-2.0	-10.5	2.9	3.0
O=C(C[C@H]1C[C@@H]2c3cc(NC(=O)C4CCC4)ccc3O[C@@H]2[C@@H](CO)O1)NCc1ccccc1F	1.8	.	.	.	.	.
COc1cc(C=Nn2c(-c3cc(C)[nH]n3)n[nH]c2=S)cc(Br)c1O	.	.	.	.	.	4.6
COc1ccc(NC(=O)N(C)C[C@H]2Oc3ccc(NS(=O)(=O)c4ccccc4)cc3CC(=O)N([C@H](C)CO)C[C@H]2C)cc1	0.3	.	.	.	.	.
O=C(NCCCN1CCN(c2ccccc2)CC1)C1CCCN(c2ncnc3c2nc2n3CCCCC2)C1 (stereo unspecified)	0.0	98.8*	0.6	-3.0	5.6	-0.6
CNC[C@@H]1Oc2c(N)cccc2C(=O)N([C@H](C)CO)C[C@@H]1C	-1.6	.	.	.	.	.
CC(C)(C)OC(=O)N[C@@H](Cc1ccccc1)c1nnc(S(=O)(=O)Cc2cccc(F)c2)o1	.	38.9	.	274.6*	.	.
C[C@H]1CN([C@@H](C)CO)C(=O)Cc2cc(NC(=O)CCN3CCOCC3)ccc2O[C@H]1CN(C)C(=O)Nc1cccc2ccccc12	8.4	.	.	.	.	.
CO[C@H]1CN(C)C(=O)c2ccc(NC(C)=O)cc2OC[C@H](C)N(C(=O)c2ccc(F)cc2)C[C@@H]1C	-0.4	.	.	.	.	.
O=c1cc(N=Nc2ccc(Cl)cc2)[nH]c(=O)[nH]1	8.1	-37.5	0.9	224.1	70.3*	20.2
CN1CCc2nc(SCC(=O)Nc3ccc(OC(F)(F)F)cc3)c(C#N)c(-c3cccs3)c2C1	.	99.2*	-2.2	22.9	1.8	25.3
COc1ccc2cc(C3C(C#N)=C(N)OC(C)=C3C(C)=O)c(Cl)nc2c1 (stereo unspecified)	0.5	96.0*	-2.5	206.5	2.8	5.0
CCS(=O)(=O)NCC(c1ccco1)N1CCN(c2ccccc2)CC1 (stereo unspecified)	.	93.0*	1.9	11.6	1.7	-3.2
CC(C)NC(=O)Nc1ccc2c(c1)CC(=O)N([C@H](C)CO)C[C@H](C)[C@@H](CN(C)C(=O)NC1CCCCC1)O2	2.3	.	.	.	.	.
CN(CC(=O)Nc1ccc(N2CCOCC2)cc1)C(=O)COc1ccccc1F	-2.1	77.8*	1.1	-8.8	1.4	7.3
CCOc1ccc(-c2n[nH]c(=S)n2Cc2ccccc2)cc1	37.2*	.	0.1	-12.9	-1.0	0.4
COc1ccc(/C=N\NC(=O)c2cc(O)c(O)c(O)c2)cc1COc1ccc(C(=O)OCC(C)C)cc1	43.5*	8.3	2.5	-15.9	0.9	9.2
Cc1sc(N)c(C(=O)c2ccccc2Cl)c1C	-1.3	99.4*	-3.4	262.4	1.4	6.9
O=C(N/N=C/C=C/c1ccco1)c1ccccc1Cl	49.4*	.	1.1	-24.5	3.2	15.0
CN(C)c1ccc(NC(=O)CN2CCc3ccccc3C2)cc1	0.2	99.4*	-0.6	40.5	-1.4	18.1
Cc1ccccc1-c1nc(CS(=O)CC(=O)NCCCN(C)c2ccccc2)c(C)o1 (stereo unspecified)	2.7	99.4*	-1.9	-13.4	-1.5	20.6
N#CNC(=Nc1cccc(C(F)(F)F)c1)SCc1ccc(C(=O)O)cc1	-1.2	98.8*	-0.1	-12.4	2.3	3.7
O=C(Nc1ccc(Cl)cc1)N1C[C@H]2[C@@H](c3ccccc31)[C@H](CO)N2C(=O)c1ccccn1	-2.8	.	.	.	.	.

High-throughput results as filed in PubChem.
